Screening data as filed in PubChem.
Pin1 inh = inhibitors of human Pin1; AID 504891; Potency, µM (series often up to 115 µM), for the others: top-dose activity, negative = inhibition, most hits filed as inhibitors; 390,000 tested, 0.009% active; Q13526; Pin1 FP peptide displacement, HiFluor488, 10 min; active = well fitted inhibition curve with a large enough effect in the polarisation, with a control signal flat, not every such curve was filed as active; inconclusive = small, poorly fitted or top-dose-only effect, or effect the other way, or a change in a side signal; inactive = no such curve, though single readings can be large or run the other way; the % refers to the polarisation; also: % is scaled to controls: 0 for no effect and ±100 for the full control effect
Target sequence (Q13526 whole entry, looked up): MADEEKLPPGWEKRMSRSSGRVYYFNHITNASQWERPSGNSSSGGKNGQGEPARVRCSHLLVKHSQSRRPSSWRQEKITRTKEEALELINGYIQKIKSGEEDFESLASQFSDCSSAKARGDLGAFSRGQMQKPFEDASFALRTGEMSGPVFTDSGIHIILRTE
Tb PFK inh = T. brucei PFK enzyme inhibition; 330,000 tested, 0.17% active; Potency, µM (series often up to 57.5 µM), for inactives: top-dose activity, negative = inhibition, most hits filed as inhibitors; T. brucei PFK, ADP-Glo luminescence;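 also: 0% = uninhibited 1x PFK enzyme wells and -100% = no-enzyme wells; nearly all actives have a fitted effect of over 60% in size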
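In TEA buffer at pH 8.0 with 5 mM MgCl2, enzyme (1.25 nM) converted F6P (0.5 mM) and ATP (0.1 mM) for 45 min at room temperature. ADP product was read by luciferase luminescence.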
GLP-1R agonist = activates the human GLP-1 receptor; P43220; HEK293 GLP-1R CRE-luciferase, luminescence, 4-6 h; cells express a hypersensitive GLP-1R form; Potency, µM (series often up to 45.6 µM), without a hit: at the highest dose activation, usual class: activators; 380,000 tested, 0.007% active; AID 624172; also: % of control where 0% means no effect
Target sequence (P43220 whole entry, looked up): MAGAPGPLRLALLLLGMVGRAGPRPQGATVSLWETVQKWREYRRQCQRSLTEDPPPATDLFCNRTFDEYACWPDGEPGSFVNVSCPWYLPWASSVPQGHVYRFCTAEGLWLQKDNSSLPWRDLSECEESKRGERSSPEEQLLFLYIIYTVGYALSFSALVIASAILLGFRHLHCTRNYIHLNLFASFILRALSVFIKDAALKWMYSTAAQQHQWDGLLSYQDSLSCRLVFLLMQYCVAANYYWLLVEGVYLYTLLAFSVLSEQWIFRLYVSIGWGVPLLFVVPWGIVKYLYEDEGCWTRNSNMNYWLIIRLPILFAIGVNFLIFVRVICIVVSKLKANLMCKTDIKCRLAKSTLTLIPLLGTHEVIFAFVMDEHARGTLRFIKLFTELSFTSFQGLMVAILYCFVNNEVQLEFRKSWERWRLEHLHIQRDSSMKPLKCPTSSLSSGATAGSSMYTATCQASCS
Tb PGK inh = blocks T. brucei phosphoglycerate kinase; P07378; PGK/GAPDH coupled, Kinase-Glo luminescence, 60 min; Potency, µM (highest dose often 57.5 µM), without a hit: at the top dose activity change, negative = inhibition, hits mostly inhibitors; 380,000 tested, 0.043% active; AID 602233; also: % is scaled to controls: 0 for no effect and ±100 for the full control effect; nearly all actives have a fitted effect of over 60% in size
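Recombinant glycosomal PGK reaction used 1,3-bisphosphoglycerate generated in-well by GAPDH (100nM final) in 100mM TEA pH 7.6, 5mM MgCl2, 0.01% Tween-20. After 60 minutes at room temperature, ATP was read by Kinase-Glo Plus luminescence end-point.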
GLP-1R inv ag = acts as inverse agonist at human GLP-1 receptor; P43220; Potency, µM (highest dose often 38.3 µM), without a hit: at the top dose activity change, negative = inhibition, hits mostly inhibitors; 410,000 tested, 1.6% active; HEK293 GLP-1R CRE-luciferase, luminescence, 24 h; GLP-1R form is constitutively active; also: % is scaled to controls: 0 for no effect and ±100 for the full control effect; nearly all actives have a fitted effect of over 55% in size
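Inverse agonism was detected as reduced cAMP-driven luciferase luminescence after 24 h compound treatment. The cells were HEK293 clones expressing constitutively active human GLP-1R with the reporter. Reporter-only and GPR119 cell lines served as counterscreen controls.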
HEK293 tox = cytotoxic in the GLP-1 receptor inverse agonist counter-screen; 410,000 tested, 0.13% active; AID 624418; Potency, µM (top dose mostly 38.3 µM), without a hit: at the top dose activity change, negative = inhibition, most hits filed as inhibitors; HEK293 cAMP-luciferase reporter cells, luminescence, 24 h;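 also: loss of luciferase light is scored as toxicity; % is scaled to controls: 0 for no effect and ±100 for the full control effect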
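Luminescence readout: signal drop marks cytotoxicity. Plated cells grew 12 h at 37 °C, 5% CO2, received 23 nL compound for 24 h, then got luciferase reagent, read after 12 min at RT.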
Active calls of the source: *; i = inactive; ? = inconclusive; . = no result shown; [ ] = dose if it differs, or a comment. Shown are actives, neighbours in structure and some others; about 1.8% of the full set was active somewhere. Unless noted, calls follow the shape of the dose curve; as a rule, active = well fitted curve in the direction sought with a large enough effect; inconclusive = small, poorly fitted or top-dose-only effect, or another doubt; inactive = no such curve, though single readings can be large; an effect the other way counts as inactive or inconclusive. Potency is read from the fitted curve at half-maximal effect.

SMILES	Pin1 inh	Tb PFK inh	GLP-1R agonist	Tb PGK inh	GLP-1R inv ag	HEK293 tox
O=C(CCN1CCCC1)Nc1cccc(Br)c1	?	-8%	-2%	-4%	-11%	14%
Cc1ccc(CN2CCN(CCCn3cnc4c(OCc5ccccc5)ncnc43)CC2)cc1	10%	.	-3%	5%	8.9µM*	-19%
Cc1ccc(Cn2c(C)c3cnn(CC(=O)NCCc4ccc(Cl)cc4)c(=O)c3c2C)cc1	34%	.	.	7%	9%	8%
CC1(C)Oc2c(ccc(O)c2CN2CCOCC2)C2=C1CCCC2	-11%	.	2%	-6%	7.1µM*	-6%
Cc1ccc(-c2nc(CS(=O)(=O)CC(=O)N3CCCCCC3)c(C)o2)cc1	-6%	2%	3%	3%	10µM*	-11%
Cc1ccc(C(=O)N(CCCN(C)C)c2nc3ccc(Cl)cc3s2)cc1C	3%	2%	17%	9%	6.3µM*	?
N/C(=N\OC(=O)c1ccccc1)c1ccccn1	-8%	?	-8%	?	?	-13%
Cc1cccc(OC(C)C(=O)N2CCC(c3nc4ccccc4o3)CC2)c1C (stereo not given)	-7%	.	.	-10%	?	-4%
O.O=C([O-])CC([S-])C(=O)[O-].[Au+].[Na+].[Na+] (stereo not given)	.	.	-7%	.	.	.
Cc1cc(N2CCCC2)nc(SCC(=O)c2ccccc2)n1	1%	-4%	0%	9%	25%	5%
Cc1cc(OC(C)C(=O)N(Cc2ccco2)Cc2ccco2)cc(C)c1Cl (stereo not given)	1%	.	.	i	10µM*	1%
C=CC[C@H](CC(=O)N(CCO)Cc1ccccc1)C(=O)N[C@H](C)COC(=O)[C@@H](CC=C)Cc1ccc(F)cc1	0%	-8%	11%	-3%	11µM*	3%
COc1ccc(-c2coc3c(C(=O)NCc4ccco4)cccc23)c(C)c1	.	.	-2%	.	4.5µM*	-7%
Cc1ccc(C2c3c(-c4ccccc4O)n[nH]c3C(=O)N2Cc2ccncc2)cc1 (stereo not given)	-4%	0%	0%	-7%	0%	-41%
Nc1nc(N)c2c(ccc3c2ccn3Cc2cccc([N+](=O)[O-])c2)n1	.	.	-11%	.	0.5µM*	?
CC(C)(C)c1ccc(C(=O)NCC(c2cccs2)S(=O)(=O)c2ccccc2)cc1 (stereo not given)	12%	.	.	-13%	2.8µM*	1%
Cc1ccc(Cl)cc1N1CCN(C(=O)CSc2nnc3n2C(C)(C)Cc2ccccc2-3)CC1	1%	-1%	-18%	-8%	4µM*	-25%
COc1cccc(N2CC(O)Cn3c2nc2c3c(=O)n(CCCc3ccccc3)c(=O)n2C)c1 (stereo not given)	-2%	5%	-3%	-2%	?	1%
c1ccc2sc(-c3csc4c3CCNC4)nc2c1	-3%	.	.	.	.	.
CCc1nn(CCCC(=O)N2CCN(c3cccc(C)c3C)CC2)c(=O)c2cc3occc3n12	11%	2%	24%	-1%	11µM*	-5%
COc1ccc(S(=O)(=O)N(C(=O)c2ccncc2)c2ccc3oc(C)c(C(C)=O)c3c2)cc1	10%	.	.	2%	3.2µM*	-25%
Cc1cc(C=O)c(C)n1-c1cccc(C(=O)O)c1	-15%	-12%	1%	-5%	16%	4%
N#Cc1ccc(N2CCN(S(=O)(=O)c3ccc4c(c3)CC(=O)N4)CC2)cc1	13%	.	.	.	.	.
O=S(=O)(c1ccc(Cl)c(NC(=S)N/N=C/c2c(F)cccc2F)c1)N1CCOCC1	6%	-5%	15%	1%	2.5µM*	?
CC(C)CCn1c(=O)c2ccccc2c2ccccc2c1=O	-4%	2%	-12%	-6%	10µM*	-14%
SMILES	Pin1 inh	Tb PFK inh	GLP-1R agonist	Tb PGK inh	GLP-1R inv ag	HEK293 tox
COc1ccc(C(=O)N/N=C/c2sc3ccccc3c2O)cc1	?	9%	-1%	-3%	1.6µM*	?
O=[N+]([O-])c1ccc(-[n+]2ccc3ccccc3c2)c([N+](=O)[O-])c1	0%	-16%	-10%	-12%	?	13µM*
CCC(C)c1ccccc1NC(=O)CN(C)CCOc1ccc(Cl)cc1 (stereo not given)	1%	-5%	12%	i	10µM*	-21%
C=CCCN(C(CC(C)C)C(=O)OC)S(=O)(=O)c1ccccc1Br (stereo not given)	-5%	0%	-1%	1%	?	20%
O=C(N1CCc2ccc(S(=O)(=O)N3CCN(S(=O)(=O)c4ccc5c(c4)OCCO5)CC3)cc2C1)C(F)(F)F	-1%	.	.	.	.	.
O=C(CCS(=O)(=O)c1ccc(F)cc1)Nc1nc(-c2ccncc2)cs1	-1%	21µM*	2%	-4%	?	-28%
C[C@H](CO)N1C[C@H](C)[C@@H](CN(C)S(=O)(=O)c2ccccc2)OCCCC[C@H](C)Oc2ccc(NC(=O)CCC(F)(F)F)cc2C1=O	.	.	-2%	0%	0%	-6%
CCC1C(=O)C(C)(C)C(=O)OC1c1ccc([N+](=O)[O-])cc1 (stereo not given)	5%	2%	15%	-1%	-7%	-8%
COc1ccc(S(=O)(=O)n2nc(-c3ccc(Cl)cc3)cc2N)cc1	-3%	2%	4%	-2%	10µM*	-19%
NS(=O)(=O)c1ccc(CCNC(=O)c2cc(-c3ccc(Br)cc3)nc3ccccc23)cc1	15%	15%	-1%	-8%	?	11µM*
CCOc1ccc(C(=O)O/N=C(\N)c2ccccn2)cc1	0%	?	-8%	13µM*	2.5µM*	?
Cc1[nH]c(-c2ccc(F)cc2)cc1C(=O)N1CCN(c2ccccc2F)CC1	8%	-4%	3%	-9%	?	1%
C#C[C@@]1(OC(C)=O)CC[C@H]2[C@@H]3CCC4=CC(=O)CC[C@@H]4[C@H]3CC[C@@]21C	.	.	3%	.	.	.
CCOc1ccc(CNC(=O)C2CCN(C3=NS(=O)(=O)C(c4ccc(C)cc4)=C3CC)CC2)cc1	35%	.	.	10%	?	-11%
O=C1CN(C(=O)c2ccccc2)C(c2ccccc2)c2cc(F)ccc2N1 (stereo not given)	-13%	2%	12%	-8%	-20%	-9%
Cc1cc(Nc2ccc3c(c2)OCCO3)c2cccc(C)c2n1	1%	0%	4%	9%	?	8.9µM*
CC1CCN(C(C(=O)Nc2ccc(C(C)C)cc2)c2ccc3c(c2)OCO3)CC1 (stereo not given)	-2%	3%	0%	-9%	4.5µM*	-1%
